The supplement of paper PMC9948646

tested on: gramicidin D channels in DC22:1PC lipid vesicles (bilayer-modifying potency); assay: initial Tl+ fluorescence quench rate relative to no-drug control (NormRate, gramicidin monomer-dimer shift) (ratio (fold of control)); higher = stronger bilayer-modifying effect (equilibrium shifted toward conducting dimers), active = 1.5 or more; settings: 10 µM; lipid concentration 50 µM; temperature: 25 °C
Protocol: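 Stopped-flow fluorescence quench assay: ANTS-loaded DC22:1PC large unilamellar vesicles doped with gramicidin D (1:2000), 50 µM lipid, equilibrated 10 min with 10 µM drug (0.1% DMSO), mixed with Tl+ quench buffer at 25°C. Initial quench rate (Tl+ influx) was fitted with a modified stretched exponential and normalised to the no-drug control rate (NormRate); duplicates from two independent LUV preparations (triplicates for 7 drugs).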

Row | SMILES | initial Tl+ fluorescence quench rate
1 | CN1CCCN([C@H](c2ccccc2)c2ccc(Cl)cc2)CC1 | 1.43 (inactive)
2 | CC(C)(C)c1cc(C(=O)Nc2cccnc2)cc(C(=O)Nc2cccnc2)c1 | 1.39 (inactive)
3 | CC(C)(C)c1cnc(NC(=O)c2ccccc2O)s1 | 2.31 (active)
4 | c1ccc(Oc2ccc(-c3cc(CN4CCOCC4)[nH]n3)cc2)cc1 | 1.7 (active)
5 | CCOc1ccc2cc(-c3nn(CC4CCN(C)CC4)c4ncnc(N)c34)ccc2c1 | 1.16 (inactive)
6 | C[C@H](C(N)=O)N1CCCC[C@@H]1c1ccc(OCc2cccc(F)c2)cc1 | 2.68 (active)
7 | Cc1ccc2c(c1C)NC(=O)[C@@]21NN=C(c2ccccc2)S1 | 1.38 (inactive)
8 | O=C(Nc1cccnc1)c1c(O)c2cccc3c2n(c1=O)CC3 | 1.07 (inactive)
9 | CNc1nnc(Sc2cnn(-c3ccccc3)c(=O)c2Cl)s1 | 1.04 (inactive)
10 | COc1ccc(-c2nnc3ccc(-c4cccc(C(C)C)c4)cn23)cc1OC | 2.38 (active)
11 | NCCC[C@](N)(C(=O)O)C(F)F | 1.07 (inactive)
12 | O=C(Nc1cnc2ccccc2c1)c1cccc(-n2cnnn2)c1 | 1.26 (inactive)
13 | COc1cc(N[C@H](C)CCCN)c2ncccc2c1 | 1.02 (inactive)
14 | CCc1c(C)nc(-n2nc(C)cc2NC(=O)c2ccccc2SC)[nH]c1=O | 1.2 (inactive)
15 | OC[C@H]1O[C@@H](n2c3ccc(Cl)cc3c3c(-c4cc5ccccc5o4)ncnc32)[C@H](O)[C@H]1O | 3.52 (active)
16 | Nc1ncc(Br)cc1-c1nc2cc(Cl)cnc2[nH]1 | 1.06 (inactive)
17 | COc1ccc(-c2cc(NC(=O)c3ccc(F)cc3Cl)ccc2OC)cc1 | 2.04 (active)
18 | CCOC(=O)c1c(NC(=O)c2c(F)c(F)c(F)c(F)c2F)sc(C(N)=O)c1C | 1.41 (inactive)
19 | O=C(NCc1nnc2n1CCCCC2)c1ccc(-c2ccc(F)cc2)o1 | 1.08 (inactive)
20 | Nc1ccc(C(=O)Nc2ccc(-c3nc4ccccc4o3)cc2)cc1 | 1.1 (inactive)

Row | SMILES | initial Tl+ fluorescence quench rate
21 | CNC(=O)CNc1nc(-c2ccccn2)nc2scc(-c3ccccc3)c12 | 5.21 (active)
22 | c1ccc(Oc2ccc(-c3cc(N4CCNCC4)[nH]n3)cc2)cc1 | 1.44 (inactive)
23 | C[C@H]1c2cccc(O)c2C(=O)C2=C(O)[C@]3(O)C(=O)C(C(N)=O)=C(O)[C@@H](N(C)C)[C@@H]3[C@@H](O)[C@@H]21 | 1.02 (inactive)
24 | CNc1cc(C)nc([C@@H]2CN(C(=O)c3n[nH]c4ccccc34)CCO2)c1 | 1.11 (inactive)
25 | O=C(CN1CCOCC1)Nc1ccc2ncnc(Nc3ccc(OCc4cccc(F)c4)c(Cl)c3)c2c1 | 6.71 (active)
26 | Cc1ccc(S(=O)(=O)N2CCN(C(=O)c3cc(-c4ccccc4)[nH]n3)CC2)cc1 | 1.38 (inactive)
27 | CNC(=O)c1cc(S(=O)(=O)N2CCN(c3ccccn3)CC2)cs1 | 1.07 (inactive)
28 | c1ccc(Oc2ccc(-c3cncc(-c4ccc5[nH]ccc5c4)n3)cc2)cc1 | 1.69 (active)
29 | CCCCN(CCCC)c1c(C#N)cc(S(=O)(=O)Nc2ccccc2)cc1C#N | 1.1 (inactive)
30 | COc1cccc(CC(=O)N2CCC(n3c(C)nc4ccc(F)cc43)CC2)c1 | 1.15 (inactive)
31 | Cc1nn2c(O)c3c(nc2c1-c1ccc(F)cc1)CCCC3 | 1.07 (inactive)
32 | CC(C)(CN)c1nc(-c2ccc(Cl)c(O)c2)c(-c2ccnc(N)n2)[nH]1 | 1.15 (inactive)
33 | CCN(CC)S(=O)(=O)c1ccc(C(=O)Nc2cc(C)nn2-c2nc(C)c(C)c(=O)[nH]2)cc1 | 1.57 (active)
34 | Cc1nc(-c2ccccn2)nc(N2CC[C@@H](Cc3ccccc3)C2)c1Cl | 3.57 (active)
35 | [H]/N=C(/N)c1ccc(-c2cc(-c3ccccc3)on2)cc1 | 1.08 (inactive)
36 | Nc1cccnc1Nc1ccc(Cl)cc1 | 1.05 (inactive)
37 | O=C(Nc1cccc(Cl)c1)c1cnc(N2CCN(c3ccncc3)CC2)c(Cl)c1 | 3.74 (active)
38 | COc1ccc(Cl)cc1NC(=O)CN(C)C(=O)c1cnn(-c2ccccc2)n1 | 3.28 (active)
39 | COc1ccc(S(=O)(=O)Nc2ccc(CN3CCN(C(=O)c4cccc(C#N)c4)CC3)cc2)cc1 | 1.41 (inactive)
40 | COc1cncc(-c2cncc(N3CCN(c4ccncc4)CC3)n2)c1 | 1.11 (inactive)
